Our source for the inhibition values is ChEMBL document CHEMBL5606460, “ASAP - DENV-2 NS2B-NS3 protease fluorescence single point” (2024).

In the assay the target is Genome polyprotein (dengue virus type 2) (UniProt P29990).
[1] abbreviates: Thailand/16681/1984, Concentration 25.0 uM, Number of replicates 1.0.

About 110 (5.5%) of roughly 2,000 compounds showed an effect of 50% or more. The entries come from a sample that favours strong results as a whole.

Take `O=Cc1ccc(N2CCC(C(=O)NCc3cccc([N+](=O)[O-])c3)CC2)cc1`: the inhibition under setting [1] came to 11%.
Same read-out and setting: under `NC(=O)c1ccc(Cl)c(NC(=O)C2CCN(c3ccc(C=O)cc3)CC2)c1` stands 13.8%.
Take `Cc1cc(CO)c2cccc(Cc3cccc(NC(=O)Cc4cccc(CN)c4)c3)c2n1`: the inhibition (Thailand/16681/1984, Concentration 49.95 uM, Number of replicates 2.0, Standard deviation 1.5571170041089204 %) came to 9.22% and the inhibition (Thailand/16681/1984, Concentration 99.9 uM, Number of replicates 2.0, Standard deviation 3.140543082582705 %) was 20.8%.
Take `NCc1cccc(NC(=O)[C@@H](NC(=O)OCc2ccccc2)C(C2CCC2)C2CCC2)c1`: the inhibition was determined as 0.575% (Thailand/16681/1984, Concentration 49.5 uM, Number of replicates 2.0, Standard deviation 1.0931409988329541 %); 21.9% (Thailand/16681/1984, Concentration 99.01 uM, Number of replicates 2.0, Standard deviation 7.259842534821406 %); 99.8% (Thailand/16681/1984, Concentration 198.0 uM, Number of replicates 2.0, Standard deviation 0.026391345013157583 %).
Regarding `NCc1cccc(NC(=O)[C@@H](NC(=O)OCc2ccccc2)C2CCCCC2)c1`, the inhibition was -3.1% (Thailand/16681/1984, Concentration 49.5 uM, Number of replicates 2.0, Standard deviation 3.75421470496627 %); -1.76% (Thailand/16681/1984, Concentration 99.01 uM, Number of replicates 2.0, Standard deviation 3.4431804249233626 %); 79.9% (Thailand/16681/1984, Concentration 198.0 uM, Number of replicates 2.0, Standard deviation 6.458747607105988 %).
Consider `CC(C)C[C@@H](NC(=O)OCc1ccccc1)C(=O)Nc1cccc(CN)c1`, for which the inhibition was -4.42% (Thailand/16681/1984, Concentration 49.5 uM, Number of replicates 2.0, Standard deviation 3.1792600205617827 %); -3.69% (Thailand/16681/1984, Concentration 99.01 uM, Number of replicates 2.0, Standard deviation 3.3347078817009965 %); -2.71% (Thailand/16681/1984, Concentration 198.0 uM, Number of replicates 2.0, Standard deviation 3.065424880922284 %).
Turning to `CC(C)(C)[C@@H](NC(=O)OCc1ccccc1)C(=O)Nc1cccc(CN)c1`, the inhibition runs as follows: (Thailand/16681/1984, Concentration 49.5 uM, Number of replicates 2.0, Standard deviation 1.83793572376561 %) -6.76%; (Thailand/16681/1984, Concentration 99.01 uM, Number of replicates 2.0, Standard deviation 1.8206757463634287 %) -7.66%; (Thailand/16681/1984, Concentration 198.0 uM, Number of replicates 2.0, Standard deviation 1.2664180516369132 %) -8.05%.
Consider `NCc1cccc(NC(=O)[C@@H](CO)NC(=O)OCc2ccccc2)c1`, for which the inhibition is, setting by setting: (Thailand/16681/1984, Concentration 49.5 uM, Number of replicates 2.0, Standard deviation 0.4735169770341957 %) -3.34%; (Thailand/16681/1984, Concentration 99.01 uM, Number of replicates 2.0, Standard deviation 2.1222171442022573 %) -3.24%; (Thailand/16681/1984, Concentration 198.0 uM, Number of replicates 2.0, Standard deviation 1.1527028197814282 %) -3.94%.
For the molecule `C[C@@H](NC(=O)OCc1ccccc1)C(=O)Nc1cccc(CN)c1`, the inhibition is, setting by setting: (Thailand/16681/1984, Concentration 49.5 uM, Number of replicates 2.0, Standard deviation 1.8366578313187596 %) -7.57%; (Thailand/16681/1984, Concentration 198.0 uM, Number of replicates 2.0, Standard deviation 1.0835833369227144 %) -9.56%.
In the case of `C[C@H](NC(=O)C1CCN(c2ccc(C=O)cc2)CC1)c1ccc(S(C)(=O)=O)cc1`, the inhibition under setting [1] was 12.5%.
Same read-out and setting: the result for `CCN(C(=O)C1CCN(c2ccc(C=O)cc2)CC1)[C@H]1CCOC(C)(C)C1` reads 13%.
Turning to `NCc1cccc(NC(=O)[C@@H](Cc2cccc(O)c2)NC(=O)OCc2ccccc2)c1`, the inhibition was -3.63% (Thailand/16681/1984, Concentration 49.5 uM, Number of replicates 2.0, Standard deviation 2.8573642237031027 %); -3.65% (Thailand/16681/1984, Concentration 99.01 uM, Number of replicates 2.0, Standard deviation 1.9175045904819328 %); -2.84% (Thailand/16681/1984, Concentration 198.0 uM, Number of replicates 2.0, Standard deviation 1.9524208099559948 %).
On to `COc1cc(C(=O)N(C)C)nc(N2CCNCC2)n1`, for which the inhibition is -3.23% (Thailand/16681/1984, Concentration 49.5 uM, Number of replicates 2.0, Standard deviation 4.026406870890022 %); -4.25% (Thailand/16681/1984, Concentration 99.01 uM, Number of replicates 2.0, Standard deviation 2.6098419358385048 %); -2.7% (Thailand/16681/1984, Concentration 198.0 uM, Number of replicates 2.0, Standard deviation 2.250930669275132 %).
Take `CC(C)(C)OC(=O)N[C@H](C(=O)Nc1cccc(CN)c1)c1ccc(OCc2ccccc2)cc1`: the inhibition is -1.9% (Thailand/16681/1984, Concentration 49.5 uM, Number of replicates 2.0, Standard deviation 1.7551947166429631 %); 3.23% (Thailand/16681/1984, Concentration 99.01 uM, Number of replicates 2.0, Standard deviation 0.05489981052071439 %); 15% (Thailand/16681/1984, Concentration 198.0 uM, Number of replicates 2.0, Standard deviation 0.6374768156986698 %).
As for `CCCC[C@@H](NC(=O)OC(C)(C)C)C(=O)N[C@@H](C(=O)NCc1ccc(CN)cc1)c1ccc(OCc2ccccc2)cc1`, the inhibition worked out at 94% (Thailand/16681/1984, Concentration 49.5 uM, Number of replicates 2.0, Standard deviation 1.8529777654117539 %); 100% (Thailand/16681/1984, Concentration 99.01 uM, Number of replicates 2.0, Standard deviation 0.005880328304239935 %); 99.9% (Thailand/16681/1984, Concentration 198.0 uM, Number of replicates 2.0, Standard deviation 0.014706215557209234 %).
As for `CC(C)(C)OC(=O)N[C@H](C(=O)Nc1ccc(CN)cc1)c1ccc(OCc2ccccc2)cc1`, the inhibition by setting is: (Thailand/16681/1984, Concentration 49.5 uM, Number of replicates 2.0, Standard deviation 0.7638001086987946 %) -1.42%; (Thailand/16681/1984, Concentration 99.01 uM, Number of replicates 2.0, Standard deviation 0.5692523211680847 %) 0.423%; (Thailand/16681/1984, Concentration 198.0 uM, Number of replicates 2.0, Standard deviation 0.3400589812244498 %) 5.26%.
On to `CCCC[C@H](NC(=O)OC(C)(C)C)C(=O)N[C@H](C(=O)NCc1ccc(C(N)=O)cc1)c1ccc(OCc2ccccc2)cc1`, for which the inhibition was -3.24% (Thailand/16681/1984, Concentration 49.5 uM, Number of replicates 2.0, Standard deviation 0.5441055304446053 %); 12.6% (Thailand/16681/1984, Concentration 99.01 uM, Number of replicates 2.0, Standard deviation 1.2410372194636528 %); 97.6% (Thailand/16681/1984, Concentration 198.0 uM, Number of replicates 2.0, Standard deviation 0.08996362825826161 %).
With `CC(C)(C)OC(=O)N[C@H](C(=O)Nc1cccc(C(N)=O)c1)c1ccc(OCc2ccccc2)cc1`, the inhibition by setting is: (Thailand/16681/1984, Concentration 49.5 uM, Number of replicates 2.0, Standard deviation 1.188000805409302 %) 2.72%; (Thailand/16681/1984, Concentration 99.01 uM, Number of replicates 2.0, Standard deviation 0.11203913598390365 %) 5.59%; (Thailand/16681/1984, Concentration 198.0 uM, Number of replicates 2.0, Standard deviation 0.9108004769909699 %) 7.47%.
Take `Cc1cnccc1NC(=O)c1ccc2c(c1)COCC2`: the inhibition by setting is: (Thailand/16681/1984, Concentration 49.5 uM, Number of replicates 2.0, Standard deviation 2.5121871293930202 %) -1.99%; (Thailand/16681/1984, Concentration 99.01 uM, Number of replicates 2.0, Standard deviation 1.8322256055090813 %) -1.68%; (Thailand/16681/1984, Concentration 198.0 uM, Number of replicates 2.0, Standard deviation 3.8354075529759903 %) -1.51%.
For the molecule `NCc1cccc(NC(=O)C2(NC(=O)OCc3ccccc3)CC(F)(F)C2)c1`, the inhibition (Thailand/16681/1984, Concentration 49.5 uM, Number of replicates 2.0, Standard deviation 2.2677200349668407 %) was -2.94%; the inhibition (Thailand/16681/1984, Concentration 99.01 uM, Number of replicates 2.0, Standard deviation 0.8839411333719474 %) was -2.06%; the inhibition (Thailand/16681/1984, Concentration 198.0 uM, Number of replicates 2.0, Standard deviation 0.8051076448684426 %) is -2.25%.
Regarding `Cc1cc(CO)c2cccc(Cc3ccccc3NC(=O)CN3CCOCC3)c2n1`, the inhibition is -2% (Thailand/16681/1984, Concentration 49.95 uM, Number of replicates 2.0, Standard deviation 1.5612707024702146 %) and 3.39% (Thailand/16681/1984, Concentration 99.9 uM, Number of replicates 2.0, Standard deviation 0.4618038620708361 %).
Regarding `COc1cc(Cc2cnc(N)c(C(F)F)c2)nc(N2CCNCC2)n1`, the inhibition is, setting by setting: (Thailand/16681/1984, Concentration 49.5 uM, Number of replicates 2.0, Standard deviation 0.44655669171298956 %) 1.19%; (Thailand/16681/1984, Concentration 99.01 uM, Number of replicates 2.0, Standard deviation 0.9500169394185984 %) 3.1%; (Thailand/16681/1984, Concentration 198.0 uM, Number of replicates 2.0, Standard deviation 0.4205436146652173 %) 6.14%.
Regarding `CCCOc1ccc([C@H](C)NC(=O)C2CCN(c3ccc(C=O)cc3)CC2)cc1`, the inhibition under setting [1] came out at 7.26%.
On to `COc1ccc(C[C@H]2c3cc(OC)c(OC)cc3CCN2C(=O)C2CCN(c3ccc(C=O)cc3)CC2)cc1OC`, for which, under setting [1], the inhibition came out at 15.8%.
Regarding `CCn1c(=O)c(N2CC[C@@H](CO)C2)nc2ccccc21`, the inhibition is, setting by setting: (Thailand/16681/1984, Concentration 49.5 uM, Number of replicates 2.0, Standard deviation 0.8446781408235627 %) 16.3%; (Thailand/16681/1984, Concentration 99.01 uM, Number of replicates 2.0, Standard deviation 1.6946189057395897 %) 33.2%; (Thailand/16681/1984, Concentration 198.0 uM, Number of replicates 2.0, Standard deviation 1.3775046688444705 %) 53.9%.

One may read the inhibition as the drop in the measured response relative to a control, in per cent.
